# Assay outcomes: PubChem, National Center for Advancing Translational Sciences (NCATS)
# Rows were chosen to be rich in hits. Some 2.3% of all compounds tested hit in one or more screens of this group.
# Tau fluor counter: counter-screen for tau fibril formation inhibitors | Potency, µM (highest dose often 57.7 µM), without a hit: top-dose activity change, negative = decrease | 280,000 tested, 0.93% active | tau K18 P301L Alexa594 fluorescence, heparin fibrillization | AID 1463; also: potency is read from the fitted curve at half-maximal effect; nearly all actives have a fitted effect of over 55% in size
#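 Human tau K18 P301L (15 uM unlabeled, 0.24 uM Alexa 594-labeled) in 100 mM sodium acetate pH 7 with 20 uM heparin, 6 hr at 37 C. ThT 30 uM added, 1 hr ambient; Alexa 594 FP and total fluorescence read at 555/632 nm.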
# USP1-UAF1 inh: blocks the human USP1/UAF1 deubiquitinase complex; O94782; recombinant USP1/UAF1, Ub-Rhodamine cleavage fluorescence; Potency, µM (highest dose often 57.1 µM), inactives show at the highest dose activity change, negative = inhibition, most hits filed as inhibitors; 390,000 tested, 0.23% active; also: potency is read from the fitted curve at half-maximal effect; nearly all actives have a fitted effect of over 60% in size
#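 USP1/UAF1 complex at 1 nM was preincubated with compound for 15 min at room temperature, then Ub-Rho substrate (150nM final) was added. Fluorescence (480/540 nm) was read kinetically, 6 reads every 60 seconds.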
# Tau ThT inhib: inhibitors of human tau fibril formation, thioflavin T binding. Potency, µM (doses to about 57.4 µM), for inactives: top-dose activity, negative = inhibition, hits mostly inhibitors. AID 1460. recombinant tau K18 P301L (four-repeat tau fragment), heparin-induced fibrillization, ThT fluorescence. 270,000 tested, 2.1% active; also: potency is read from the fitted curve at half-maximal effect; nearly all actives have a fitted effect of over 55% in size
# Target sequence (P10636 561-689 P618L limits assumed): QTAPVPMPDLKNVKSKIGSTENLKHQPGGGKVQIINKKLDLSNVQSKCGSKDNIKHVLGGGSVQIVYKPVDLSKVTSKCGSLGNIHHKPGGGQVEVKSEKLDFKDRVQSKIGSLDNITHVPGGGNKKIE
#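 In this qHTS, human K18 P301L tau is incubated with compound and heparin for 6 hr at 37 C, and Thioflavin T fluorescence then reports fibril load.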
# Tau FP inhib: tau fibrillization inhibition (FP). P10636. Potency, µM (doses to about 57.7 µM), without a hit: top-dose activity, negative = inhibition, usual class: inhibitors. 280,000 tested, 0.39% active. K18 P301L tau heparin fibrillization, Alexa594 FP, 6 h; also: potency is read from the fitted curve at half-maximal effect; nearly all actives have a fitted effect of over 55% in size
#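 Quantitative HTS format: compounds meet 15 uM recombinant K18 P301L tau and Alexa 594-tau tracer in 100 mM sodium acetate pH 7; 20 uM heparin triggers fibrillization at 37 C over 6 hr; FP gives the signal.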
# FBPA coupling cs: coupling enzyme interference in Giardia aldolase counter-screen; coupling enzyme system counterscreen, AmpLite Red fluorescence; 290,000 tested, 0.67% active; activity change, negative = inhibition, % at 58.2 µM, hits read low; in the data active = activity change below about -30%
#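 First, compound is pin-transferred into glyceraldehyde-3-phosphate coupling-enzyme reagent at 57.5 uM final and held 10 min at RT. Next, substrate, coupling system and AmpLite Red are added. After 20 min RT, fluorescence (525/598 nm) is read.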
# Numbers without * were called inactive; u = inconclusive; x = not tested or not shown; [ ] = remark or other dose. Unless noted, calls follow the shape of the dose curve; as a rule, active = well fitted curve in the direction sought with a large enough effect; inconclusive = small, poorly fitted or top-dose-only effect, or another doubt; inactive = no such curve, though single readings can be large; an effect the other way counts as inactive or inconclusive. % is scaled to controls: 0 for no effect and ±100 for the full control effect.
SMILES,Tau fluor counter,USP1-UAF1 inh,Tau ThT inhib,Tau FP inhib,FBPA coupling cs
O=C([C@@H]1CCCN1C(=O)c1cccs1)N1CCN(S(=O)(=O)c2cccc(F)c2)CC1,x,-6.5%,x,x,x
O=C(/C=C/c1ccc(O)c(O)c1)O[C@H]1C[C@@](O)(C(=O)O)CC(O)C1O (some centres undefined),-11.9%,x,-12.6%,-8.0%,-4.0
Cc1ccc(Nc2ncc(C(=O)Nc3ccc(F)cc3F)c3ccccc23)cc1Cl,u,-29.0%,-0.9%,u,x
Cc1ccc(O)c(N=NC2=C(O)CC(C)(C)CC2=O)c1,-13.1%,-22.8%,u,-3.5%,-4.1
Cc1ccc(Cl)cc1NC(=O)c1sc(-n2nc(C)c(Cc3ccc4c(c3)OCO4)c2C)nc1C,0.4%,u,2.1%,-0.7%,x
COc1ccc(C(=O)NCCNc2ccccc2[N+](=O)[O-])cc1,-13.5%,-15.0%,8.91µM*,-4.9%,0.7
Cc1c(C(=O)N2CCCC2)oc2c1-c1[nH]ncc1CC2,-21.2%,-14.7%,u,-7.7%,-49.3*
CC(C)C(=O)OCC(=O)Nc1ccc(N=Nc2ccccc2)cc1,u,-24.4%,7.94µM*,u,1.1
Cc1ccc(C(=O)NN2C(=O)/C(=C/c3cn(C)c4ccccc34)SC2=S)cc1,1.8%,-24.8%,7.2%,7.3%,-15.3
COC(=O)c1c(-c2cccs2)csc1NC(=O)COc1ccc(C)cc1,-26.8%,-22.3%,u,-3.7%,x
CN(CC(=O)Nc1ccc(OC(F)(F)F)cc1)S(=O)(=O)c1ccc2c(c1)CCC(=O)N2,-16.2%,-7.6%,-16.0%,u,x
O=[N+]([O-])c1ccc(N/N=C/c2c[nH]c3ccccc23)cc1,7.94µM*[quencher],-2.4%,3.16µM*,u,-1.5
O=[N+]([O-])c1cccc(Cl)c1N1CCOCC1,6.6%,-7.6%,-1.8%,-3.5%,1.0
COc1cc(O)c(C(=O)/C=C/c2ccc(O)c(OC)c2)c(OC)c1,-28.5%,x,1.78µM*,0.6%,1.5
COc1c2ccoc2c(OC(C)=O)c2oc(C)cc(=O)c12,x,-2.4%,x,x,0.5
COc1ccc(OC)c(Nc2nc(-c3sc(NC(=O)C(C)(C)C)nc3C)cs2)c1,14.1µM*[quencher],-13.9%,u,13.6%,-2.3
CN(C)c1ccc(/C=C/C(=O)c2ccccc2)cc1[N+](=O)[O-],u,-15.6%,10µM*,4.0%,-1.6
Cc1cc(C)cc(-n2ccn(CC(=O)Nc3cc(C)ccc3C)c(=O)c2=O)c1,-11.7%,-10.8%,u,-0.2%,x
CCOc1ccc(CNC(=O)CN2N=C(c3ccccc3)CCC2=O)cc1OC,-6.1%,8.2%,3.4%,2.8%,x
C=Cc1ccc(Cn2c(=O)cc(C)c3c(C)nn(-c4ccccc4)c32)cc1,-12.8%,8.3%,-4.9%,-14.8%,x
COc1cc(SC)ccc1C(=O)OCC(=O)NCCC1=CCCCC1,x,-5.5%,x,x,x
COc1cc(-c2nc(SCC(=O)Nc3ccc(C)cc3)c(-c3ccc(F)cc3)[nH]2)cc(OC)c1OC,4.47µM*[quencher],-19.3%,-16.9%,1.2%,x
COc1ccc(C(=O)c2c(C(F)(F)F)oc3c2C(=O)c2ccccc2C3=O)cc1OC,-1.4%,u,9.7%,8.1%,-54.6*
CCn1c(C)c(/C=N/Nc2nc3ccccc3s2)c2ccccc21,7.08µM*[quencher],-15.3%,7.08µM*,1.4%,x
O=C(CNc1ccc(Br)cc1)Nc1ccc(S(=O)(=O)N2CCCCC2)cc1,x,-27.5%,x,x,x
SMILES,Tau fluor counter,USP1-UAF1 inh,Tau ThT inhib,Tau FP inhib,FBPA coupling cs
CN1CCN(C(=O)/C(=C/c2cccc([N+](=O)[O-])c2)NC(=O)c2ccccc2)CC1,x,-18.6%,x,x,-2.3
Cc1cc(N/N=C/c2c[nH]c3ccccc23)c2ccccc2n1,-23.8%,2.6%,-12.1%,-2.5%,0.3
COc1ccc(C(=O)C(C)Oc2cccc(NC(=O)c3cccc([N+](=O)[O-])c3)c2)cc1 (centres undefined),3.55µM*[quencher],-7.8%,-10.9%,-2.5%,0.3
Cc1cc(/C=N/n2cnnc2)c(O)c([N+](=O)[O-])c1,-5.5%,-21.8%,3.98µM*,11.0%,1.2
CN1C(=O)CSc2ccc(NC(=O)Nc3ccccn3)cc21,u,-3.6%,u,13.0%,-0.3
COc1ccc(NC(=O)c2cc(C)nc3ccccc23)cc1S(=O)(=O)N1CCOCC1,x,3.8%,x,x,x
CCN(CC)c1ccc2cc(C=O)c(=O)oc2c1,-4.0%,15.8µM*,u,5.1%,0.5
CCCCOc1ccc(-c2c(C#N)c(N)nc(SCC(N)=O)c2C#N)cc1,u,-12.9%,-11.3%,22.4µM*,3.7
Cn1c(=O)c2c(nc(N/N=C/c3ccc(OC(=O)c4ccco4)cc3)n2Cc2ccc(F)cc2)n(C)c1=O,7.08µM*[quencher],-9.3%,u,9.7%,-2.6
CCCCc1nn2c(N)c(/C=C3\C=Nc4ccccc43)c(=O)nc2s1,9.0%,0.8%,6.3%,-9.6%,1.4
CCCOc1ccc(C(=O)Nc2cccc(-c3nc4ccccc4[nH]3)c2)cc1,10µM*[quencher],-21.3%,u,25.1µM*,x
CC(=O)c1ccc(NC(=O)CSc2nccn2Cc2ccco2)cc1,-7.5%,0.0%,-3.4%,-1.7%,x
Nc1c(C(=O)NCc2ccccc2)c2nc3ccccc3nc2n1CCCN1CCOCC1,u,-20.1%,u,-14.5%,-19.6
CC(=C\c1ccccc1)/C=C1/SC(=S)N(C(C(=O)O)C(C)C)C1=O (centres undefined),-12.8%,-21.1%,25.1µM*,-10.0%,1.3
O=C(O)c1cccc(N/N=C/c2cc(Br)cc(Br)c2O)c1,17.8µM*[quencher],-14.8%,11.2µM*,u,2.7
CC(=O)N(C1=C(N)C(=O)c2ccccc2C1=O)c1ccccc1,x,u,x,x,-34.1*
CCn1ccc2cc(S(=O)(=O)N3CCCN(C(=O)Nc4cccc(SC)c4)CC3)ccc21,-21.3%,-30.4%,9.0%,-5.2%,x
COc1ccc(-c2c(-c3ccc(OCC(=O)NN)cc3O)n[nH]c2C(F)(F)F)cc1,22.4µM*[quencher],-13.8%,u,u,-8.0
CC(=O)c1ccc2c(c1)N(C)c1ccccc1S2,u,-6.7%,10µM*,12.9%,1.7
CC(=O)c1cc(NC(=O)c2ccc(Cl)cc2)c(=O)oc1/C=C/N(C)C,-26.5%,-12.1%,10µM*,u,-0.2
CCOc1cc(C2Nc3cccc4cccc(c34)N2)ccc1O,5.01µM*[quencher],u,6.31µM*,u,-5.2
CC1(C)Cc2c(c(N3CCOCC3)nc3sc(C(N)=O)c(N)c23)CO1,-19.2%,1.4%,-11.7%,11.0%,-30.4*
O=C(Nc1ccc(F)cc1)Nc1ccc(N2CCOCC2)c2nonc12,-22.7%,-4.2%,2.82µM*,13.8%,-9.8
